# Source: the supplement of paper PMC6555819
# Test system: VDR:RXRa (NR concentration 270 nM, RXRa partner concentration 90 nM)
# Experiment: PBM binding z-score (relative to random genomic background probes); higher = stronger binding; sequences stand for … in GC…GCGATTGACAGCGTAGAATGAAGG
# Description: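 Protein-binding microarray (Agilent 4x180K custom design, double-stranded 60-nt probes: 5' GC cap, 34-nt variable region, 24-nt constant primer region; full probe sequence given). Purified or IVT nuclear receptor:RXRα heterodimers (3:1 NR:RXRα, mostly 270:90 nM) or homodimers were incubated for 1 h in PBS with 2% milk and no ligand, then detected with Alexa488 antibodies. Fluorescence from o1-orientation probes (~5 replicates averaged) was converted to z-scores against 500 random hg19 background probes. Variable regions are seed direct-repeat (DR0–DR5) sites, all their single-nucleotide variants and half-site ablations.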
row,Sequence,PBM binding z-score
1,ATAAGTAGGTTACATCCGGGTCATTCAGGCTATG,4.06
2,TAGCCTAGGTCAGTGGGCCAGTATAGTACGCATC,0.148
3,CCGGCTAGGTCAATGGTCAGCTAAAGCAGCTCGC,0.907
4,CCTAGTTGGTCAGCAGGTCACACACCGGATATGA,2.32
5,CCTACTGTGCCACGAAAGGTCATTGATTCAGTGA,4.38
6,ATATGTATGTTAAGGGTCATTCAGGTTGGTTCGC,5.25
7,GGAACGAGGGCAAAGTTGATAGCCTCTGTCGACG,0.981
8,TCTAGTTGGTCACGGATGTCACACACGACGGGTA,1.18
9,CCAACTGGGCCACGAAAGGTCATTGATTCAGTGA,4.26
10,GCGACTGGGGCATCAGCAGGTTATCATAACTTAA,-0.0496
11,CAAACTAGGTCAAAGGTCCAAGTCGAGCCAACCA,3.41
12,CGTCCAAGGTCAATGCTAGGTCAGTGCAAGCATT,4.95
13,CCTCGGAGGACAGAAAGTCAGAGCTGTCCGCTTT,-0.616
14,CCTATTAGCTGACCATAAGGGCAACCGAAGCTCG,0.159
15,AGTTAAAGTTCACTAGGTAACGTAAGATTCAGCT,3.64
16,CGTCCAAGCTCAGAGAGGTCAGTGAATGCCGAGT,2.2
17,TAACCAAGGTGAGCTGAGGTCGTTGATCCAACTC,4.26
18,CCTCGGAGGACAGCAGGTCAGAGCTGTCCGCTTT,-0.115
19,GTACCAAGGTGAATAGGTCGTTGCTGAGTAGGCG,0.644
20,GTACCAAGGGGAATAGGTCGTTGATGAGTAGGCG,0.104

row,Sequence,PBM binding z-score
1,ACAGACAGGTGAGTGAAGGTAACTCATCTGGACG,-0.347
2,CCGACTGGGGCAGAAAGGTTACAATACCATCCGG,1
3,GCTAGCAGGCAATTTGGGTCACTCAATGACGGGC,0.222
4,AATACAGGGTCACTCGGCCAGAGTAGGTACGAAT,4.3
5,CCTTACGGGTCAAGGATATAGCACGGGTGGTACG,2.65
6,ACTCGGAGGACAAAGGTCAGAGCCACGCCAGTGA,3.43
7,CCTCCTGGGCCATTCAGAGGTCATTGATCATATG,3.97
8,TGTATGAGGTTATAAGATCAGGGAACGTTGCAAA,1.26
9,GCTGCTAGGTCAGGTTGGTCCGCTAACGGGTACG,0.681
10,GCTCGGAGTACAAGGTCAGAGCTTTGTCCGTAGA,1.48
11,TCTATTATTTGATTAGGGCAACCGAAACAGCGGA,0.857
12,GATACAGGGTCACGGCCAGAGTACGCGTATTGAT,5.4
13,CCTAGCAGGGCAGGGTCACTCAAGCATTTCGCTT,2.88
14,TCTATTACTTGATTAGGGCAACCGAAACAGCGGA,0.676
15,GCTAGTTGTTCAGTAAAAGGTCACACACCGGTCG,3.93
16,GCAGACAGGTGAAACCCAGGTAACTCAGGGTGGC,-0.302
17,GCTAGCAGGCCATTTGGGTAACTCAATGACGGGC,-0.713
18,AATACAGGGTCACTAGGCCAGCGTAGGTACGAAT,4.16
19,ATCGAAAGGTCGAGGTGAGGATAGAGAAAGGGAA,2.63
20,GCACACAGGTGAAACGCAGGTAACTCAGGGTGGC,-0.336
